# According to ChEMBL document CHEMBL1961873, “Compounds: GSK PKIS; Assays: Nanosyn kinase panel” (2012):
# Columns and labels:
# [1] = molecular target: Sphingosine kinase 1 (Homo sapiens) (UniProt Q9NYA1); conditions: at 1 µM;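 note: mean SPHK1 inhibition value reported from the GSK PKIS kinase panel screen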
# [2] = molecular target: T1, Sphingosine kinase 2 (Homo sapiens) (UniProt Q9NRA0); conditions: at 0.1 µM
# T1 sequence (whole entry): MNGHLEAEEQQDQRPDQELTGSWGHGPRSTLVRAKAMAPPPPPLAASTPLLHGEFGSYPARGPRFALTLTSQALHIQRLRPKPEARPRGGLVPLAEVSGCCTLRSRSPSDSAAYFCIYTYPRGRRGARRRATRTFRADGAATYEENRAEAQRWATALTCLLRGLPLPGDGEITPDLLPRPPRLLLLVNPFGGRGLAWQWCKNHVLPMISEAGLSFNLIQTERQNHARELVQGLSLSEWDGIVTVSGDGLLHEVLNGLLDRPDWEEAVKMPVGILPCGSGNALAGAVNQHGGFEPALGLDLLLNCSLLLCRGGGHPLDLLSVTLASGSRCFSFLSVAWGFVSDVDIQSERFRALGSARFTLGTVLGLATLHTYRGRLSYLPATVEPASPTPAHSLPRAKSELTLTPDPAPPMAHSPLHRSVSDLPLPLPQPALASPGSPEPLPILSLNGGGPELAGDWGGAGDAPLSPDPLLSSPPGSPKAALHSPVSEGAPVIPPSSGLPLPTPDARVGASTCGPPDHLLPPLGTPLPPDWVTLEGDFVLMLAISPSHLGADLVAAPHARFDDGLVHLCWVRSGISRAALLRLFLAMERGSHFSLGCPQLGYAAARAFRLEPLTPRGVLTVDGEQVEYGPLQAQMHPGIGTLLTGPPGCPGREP
# [3] = molecular target: T1, Sphingosine kinase 2 (Homo sapiens); conditions: at 1 µM
# [4] = molecular target: Casein kinase II subunit alpha (Homo sapiens) (UniProt P68400); conditions: at 0.1 µM
# [5] = molecular target: Casein kinase II subunit alpha (Homo sapiens) (UniProt P68400); conditions: at 1 µM
# [6] = molecular target: T2, Inhibitor of nuclear factor kappa-B kinase subunit alpha (Homo sapiens) (UniProt O15111); conditions: at 0.1 µM
# T2 sequence (whole entry): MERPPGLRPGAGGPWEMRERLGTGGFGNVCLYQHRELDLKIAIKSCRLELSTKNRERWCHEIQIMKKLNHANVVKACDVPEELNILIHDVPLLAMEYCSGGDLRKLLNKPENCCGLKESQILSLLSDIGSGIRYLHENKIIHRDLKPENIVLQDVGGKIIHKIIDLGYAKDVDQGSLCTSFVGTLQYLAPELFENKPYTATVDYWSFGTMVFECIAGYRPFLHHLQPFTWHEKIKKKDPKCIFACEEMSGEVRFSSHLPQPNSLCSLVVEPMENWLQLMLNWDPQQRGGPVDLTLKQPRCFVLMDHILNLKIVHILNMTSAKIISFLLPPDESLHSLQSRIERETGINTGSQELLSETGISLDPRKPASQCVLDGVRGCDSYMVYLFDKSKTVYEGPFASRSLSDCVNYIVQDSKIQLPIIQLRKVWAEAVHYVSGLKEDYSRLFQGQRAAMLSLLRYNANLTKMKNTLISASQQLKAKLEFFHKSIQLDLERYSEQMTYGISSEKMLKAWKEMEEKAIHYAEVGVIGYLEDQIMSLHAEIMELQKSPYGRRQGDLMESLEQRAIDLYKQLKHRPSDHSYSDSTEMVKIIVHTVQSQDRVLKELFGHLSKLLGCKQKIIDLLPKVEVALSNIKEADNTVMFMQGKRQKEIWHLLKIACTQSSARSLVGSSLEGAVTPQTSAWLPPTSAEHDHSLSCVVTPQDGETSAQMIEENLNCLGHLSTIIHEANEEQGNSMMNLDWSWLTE
# [7] = molecular target: T2, Inhibitor of nuclear factor kappa-B kinase subunit alpha (Homo sapiens); conditions: at 1 µM
# [8] = molecular target: T3, Inhibitor of nuclear factor kappa-B kinase subunit beta (Homo sapiens) (UniProt O14920); conditions: at 0.1 µM
# T3 sequence (whole entry): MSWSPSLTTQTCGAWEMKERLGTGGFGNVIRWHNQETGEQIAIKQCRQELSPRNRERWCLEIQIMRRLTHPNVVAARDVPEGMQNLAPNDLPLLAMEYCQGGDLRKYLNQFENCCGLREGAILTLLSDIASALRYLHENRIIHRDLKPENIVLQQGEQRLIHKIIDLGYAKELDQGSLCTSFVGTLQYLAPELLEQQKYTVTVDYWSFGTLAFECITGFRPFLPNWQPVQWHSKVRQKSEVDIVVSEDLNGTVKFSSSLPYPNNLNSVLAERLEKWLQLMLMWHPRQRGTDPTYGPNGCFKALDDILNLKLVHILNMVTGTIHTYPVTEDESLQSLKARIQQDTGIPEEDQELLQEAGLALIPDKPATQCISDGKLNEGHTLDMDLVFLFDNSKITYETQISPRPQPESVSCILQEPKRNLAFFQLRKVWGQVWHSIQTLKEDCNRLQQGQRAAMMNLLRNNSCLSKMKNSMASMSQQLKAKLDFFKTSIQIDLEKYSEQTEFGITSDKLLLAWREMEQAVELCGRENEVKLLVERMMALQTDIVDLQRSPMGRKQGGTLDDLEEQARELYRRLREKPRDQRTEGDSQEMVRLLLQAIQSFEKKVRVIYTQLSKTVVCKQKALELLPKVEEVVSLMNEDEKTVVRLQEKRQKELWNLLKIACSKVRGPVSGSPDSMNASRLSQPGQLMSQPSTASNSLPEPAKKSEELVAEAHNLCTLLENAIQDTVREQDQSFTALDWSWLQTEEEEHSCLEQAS
# [9] = molecular target: T3, Inhibitor of nuclear factor kappa-B kinase subunit beta (Homo sapiens); conditions: at 1 µM
# [10] = molecular target: T4, Inhibitor of nuclear factor kappa-B kinase subunit epsilon (Homo sapiens) (UniProt Q14164); conditions: at 0.1 µM
# T4 sequence (whole entry): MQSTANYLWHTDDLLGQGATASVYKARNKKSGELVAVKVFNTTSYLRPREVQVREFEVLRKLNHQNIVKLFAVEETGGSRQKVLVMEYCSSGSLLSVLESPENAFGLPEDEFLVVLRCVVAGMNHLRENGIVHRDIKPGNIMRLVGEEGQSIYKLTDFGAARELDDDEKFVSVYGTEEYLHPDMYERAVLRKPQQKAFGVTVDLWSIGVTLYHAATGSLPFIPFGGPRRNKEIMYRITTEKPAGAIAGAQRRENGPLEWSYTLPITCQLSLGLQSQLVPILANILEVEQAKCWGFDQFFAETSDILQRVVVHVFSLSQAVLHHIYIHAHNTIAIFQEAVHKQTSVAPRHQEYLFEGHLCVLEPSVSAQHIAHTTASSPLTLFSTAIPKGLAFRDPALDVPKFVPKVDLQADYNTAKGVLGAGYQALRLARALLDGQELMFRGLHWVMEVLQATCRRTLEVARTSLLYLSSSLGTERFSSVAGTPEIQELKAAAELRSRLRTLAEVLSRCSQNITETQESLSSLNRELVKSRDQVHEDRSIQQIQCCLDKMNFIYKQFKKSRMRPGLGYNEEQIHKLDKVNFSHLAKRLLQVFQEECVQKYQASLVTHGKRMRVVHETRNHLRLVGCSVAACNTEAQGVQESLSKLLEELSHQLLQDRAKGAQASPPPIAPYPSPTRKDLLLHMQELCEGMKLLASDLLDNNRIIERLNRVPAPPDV
# [11] = molecular target: T4, Inhibitor of nuclear factor kappa-B kinase subunit epsilon (Homo sapiens); conditions: at 1 µM
# [12] = molecular target: T5, Serine/threonine-protein kinase Nek1 (Homo sapiens) (UniProt Q96PY6); conditions: at 0.1 µM
# T5 sequence (whole entry): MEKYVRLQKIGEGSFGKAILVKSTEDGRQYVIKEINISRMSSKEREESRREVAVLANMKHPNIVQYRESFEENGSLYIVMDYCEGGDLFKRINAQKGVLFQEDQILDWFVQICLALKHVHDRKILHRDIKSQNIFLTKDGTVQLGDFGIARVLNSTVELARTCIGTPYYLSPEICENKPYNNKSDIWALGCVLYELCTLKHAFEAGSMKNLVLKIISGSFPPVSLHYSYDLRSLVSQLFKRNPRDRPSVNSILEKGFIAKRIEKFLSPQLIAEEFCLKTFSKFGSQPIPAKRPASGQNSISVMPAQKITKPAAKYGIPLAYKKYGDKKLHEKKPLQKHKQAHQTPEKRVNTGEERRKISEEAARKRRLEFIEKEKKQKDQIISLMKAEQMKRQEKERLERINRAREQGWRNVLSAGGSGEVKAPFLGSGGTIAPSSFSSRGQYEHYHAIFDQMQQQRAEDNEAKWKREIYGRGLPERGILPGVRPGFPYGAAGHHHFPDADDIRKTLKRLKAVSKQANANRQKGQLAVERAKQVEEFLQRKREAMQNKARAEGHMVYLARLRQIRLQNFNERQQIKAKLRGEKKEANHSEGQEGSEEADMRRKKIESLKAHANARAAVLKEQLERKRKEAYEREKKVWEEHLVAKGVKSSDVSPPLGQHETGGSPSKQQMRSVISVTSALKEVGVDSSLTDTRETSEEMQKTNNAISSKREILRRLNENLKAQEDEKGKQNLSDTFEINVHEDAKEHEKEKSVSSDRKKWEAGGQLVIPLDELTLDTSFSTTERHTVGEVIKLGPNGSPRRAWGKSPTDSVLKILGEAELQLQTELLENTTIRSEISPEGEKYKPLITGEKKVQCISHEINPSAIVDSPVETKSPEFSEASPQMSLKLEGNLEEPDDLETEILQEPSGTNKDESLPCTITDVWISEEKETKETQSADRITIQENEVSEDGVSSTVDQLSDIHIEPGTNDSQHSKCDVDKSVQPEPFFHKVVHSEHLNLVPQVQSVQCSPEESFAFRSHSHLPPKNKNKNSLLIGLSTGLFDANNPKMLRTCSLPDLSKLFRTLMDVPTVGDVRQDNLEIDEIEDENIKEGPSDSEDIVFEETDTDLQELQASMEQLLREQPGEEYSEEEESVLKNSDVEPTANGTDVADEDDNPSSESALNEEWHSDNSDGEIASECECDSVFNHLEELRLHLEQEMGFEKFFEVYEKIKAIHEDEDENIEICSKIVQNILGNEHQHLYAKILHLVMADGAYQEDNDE
# [13] = molecular target: T5, Serine/threonine-protein kinase Nek1 (Homo sapiens); conditions: at 1 µM
# [14] = molecular target: T6, Serine/threonine-protein kinase Nek2 (Homo sapiens) (UniProt P51955); conditions: at 0.1 µM
# T6 sequence (whole entry): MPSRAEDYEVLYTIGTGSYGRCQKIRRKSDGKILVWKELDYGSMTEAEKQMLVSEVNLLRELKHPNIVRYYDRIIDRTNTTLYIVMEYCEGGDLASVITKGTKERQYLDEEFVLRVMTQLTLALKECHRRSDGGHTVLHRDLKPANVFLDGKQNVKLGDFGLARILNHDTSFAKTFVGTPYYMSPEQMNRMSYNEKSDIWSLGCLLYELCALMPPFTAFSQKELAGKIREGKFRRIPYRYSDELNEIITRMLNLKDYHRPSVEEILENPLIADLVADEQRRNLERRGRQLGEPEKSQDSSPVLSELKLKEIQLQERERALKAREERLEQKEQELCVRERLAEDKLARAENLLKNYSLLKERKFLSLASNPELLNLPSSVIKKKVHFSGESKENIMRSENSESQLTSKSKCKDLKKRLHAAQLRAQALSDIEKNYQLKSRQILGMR
# [15] = molecular target: T6, Serine/threonine-protein kinase Nek2 (Homo sapiens); conditions: at 1 µM
# [16] = molecular target: Serine/threonine-protein kinase Nek6 (Homo sapiens) (UniProt Q9HC98); conditions: at 0.1 µM
# [17] = molecular target: Serine/threonine-protein kinase Nek6 (Homo sapiens) (UniProt Q9HC98); conditions: at 1 µM
# [18] = molecular target: Serine/threonine-protein kinase Nek7 (Homo sapiens) (UniProt Q8TDX7); conditions: at 0.1 µM
# [19] = molecular target: Serine/threonine-protein kinase Nek7 (Homo sapiens) (UniProt Q8TDX7); conditions: at 1 µM
# [20] = molecular target: T7, Serine/threonine-protein kinase Nek9 (Homo sapiens) (UniProt Q8TD19); conditions: at 0.1 µM;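 note: reported value is the mean percent inhibition of NEK9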
# T7 sequence (whole entry): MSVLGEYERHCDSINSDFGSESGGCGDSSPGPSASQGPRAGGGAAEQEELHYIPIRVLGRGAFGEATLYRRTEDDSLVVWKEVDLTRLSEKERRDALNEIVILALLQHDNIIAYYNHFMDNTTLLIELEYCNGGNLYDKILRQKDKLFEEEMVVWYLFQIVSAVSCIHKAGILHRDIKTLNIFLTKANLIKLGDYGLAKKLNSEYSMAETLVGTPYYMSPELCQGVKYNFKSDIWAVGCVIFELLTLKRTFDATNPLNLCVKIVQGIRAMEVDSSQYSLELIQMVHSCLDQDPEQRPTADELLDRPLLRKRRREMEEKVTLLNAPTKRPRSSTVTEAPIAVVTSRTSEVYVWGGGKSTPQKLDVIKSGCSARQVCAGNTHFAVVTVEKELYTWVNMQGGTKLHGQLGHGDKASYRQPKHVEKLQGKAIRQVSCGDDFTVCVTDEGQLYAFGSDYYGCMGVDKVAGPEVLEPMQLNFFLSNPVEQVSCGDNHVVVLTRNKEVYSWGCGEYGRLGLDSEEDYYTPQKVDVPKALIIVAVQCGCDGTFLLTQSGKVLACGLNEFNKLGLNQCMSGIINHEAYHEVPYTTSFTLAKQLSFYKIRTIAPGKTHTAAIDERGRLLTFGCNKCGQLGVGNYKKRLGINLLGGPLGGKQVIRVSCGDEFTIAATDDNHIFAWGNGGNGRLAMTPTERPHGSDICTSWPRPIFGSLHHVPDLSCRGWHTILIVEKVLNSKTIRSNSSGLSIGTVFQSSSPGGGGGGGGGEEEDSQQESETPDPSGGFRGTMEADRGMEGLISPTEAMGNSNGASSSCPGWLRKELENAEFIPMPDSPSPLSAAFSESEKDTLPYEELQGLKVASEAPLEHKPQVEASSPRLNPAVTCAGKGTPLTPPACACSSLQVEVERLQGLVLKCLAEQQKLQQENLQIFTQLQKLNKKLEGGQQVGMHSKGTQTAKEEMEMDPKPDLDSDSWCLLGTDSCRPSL
# Sequence of Serine/threonine-protein kinase Nek7 (Homo sapiens) (Q8TDX7 whole entry, looked up): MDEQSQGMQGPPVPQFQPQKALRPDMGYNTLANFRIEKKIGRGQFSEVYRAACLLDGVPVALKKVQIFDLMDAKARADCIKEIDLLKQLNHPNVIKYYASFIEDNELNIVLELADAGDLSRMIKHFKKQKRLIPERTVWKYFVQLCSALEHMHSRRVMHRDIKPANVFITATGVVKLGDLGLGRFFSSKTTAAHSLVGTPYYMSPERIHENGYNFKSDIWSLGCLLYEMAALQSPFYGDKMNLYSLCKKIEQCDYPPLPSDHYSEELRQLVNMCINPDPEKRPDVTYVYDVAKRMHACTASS
# Sequence of Casein kinase II subunit alpha (Homo sapiens) (P68400 whole entry, looked up): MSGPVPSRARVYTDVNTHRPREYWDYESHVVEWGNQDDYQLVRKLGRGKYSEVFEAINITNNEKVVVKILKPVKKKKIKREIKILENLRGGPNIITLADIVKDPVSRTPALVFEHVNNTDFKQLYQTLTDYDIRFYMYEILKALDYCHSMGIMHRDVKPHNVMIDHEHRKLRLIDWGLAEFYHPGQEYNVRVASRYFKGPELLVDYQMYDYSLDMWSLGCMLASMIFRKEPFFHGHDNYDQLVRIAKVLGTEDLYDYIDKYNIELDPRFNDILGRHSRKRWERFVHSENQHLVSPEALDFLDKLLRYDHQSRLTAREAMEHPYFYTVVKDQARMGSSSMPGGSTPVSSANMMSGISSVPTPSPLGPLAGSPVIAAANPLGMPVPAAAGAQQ
# Sequence of Serine/threonine-protein kinase Nek6 (Homo sapiens) (Q9HC98 whole entry): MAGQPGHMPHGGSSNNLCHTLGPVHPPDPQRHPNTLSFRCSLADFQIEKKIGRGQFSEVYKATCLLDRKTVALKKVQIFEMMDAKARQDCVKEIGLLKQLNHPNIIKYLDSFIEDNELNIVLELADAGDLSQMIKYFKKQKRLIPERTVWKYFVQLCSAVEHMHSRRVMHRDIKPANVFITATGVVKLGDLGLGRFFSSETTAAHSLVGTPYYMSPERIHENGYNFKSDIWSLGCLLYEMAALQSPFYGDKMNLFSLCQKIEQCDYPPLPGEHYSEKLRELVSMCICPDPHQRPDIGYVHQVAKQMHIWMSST
# Sequence of Sphingosine kinase 1 (Homo sapiens) (Q9NYA1 whole entry): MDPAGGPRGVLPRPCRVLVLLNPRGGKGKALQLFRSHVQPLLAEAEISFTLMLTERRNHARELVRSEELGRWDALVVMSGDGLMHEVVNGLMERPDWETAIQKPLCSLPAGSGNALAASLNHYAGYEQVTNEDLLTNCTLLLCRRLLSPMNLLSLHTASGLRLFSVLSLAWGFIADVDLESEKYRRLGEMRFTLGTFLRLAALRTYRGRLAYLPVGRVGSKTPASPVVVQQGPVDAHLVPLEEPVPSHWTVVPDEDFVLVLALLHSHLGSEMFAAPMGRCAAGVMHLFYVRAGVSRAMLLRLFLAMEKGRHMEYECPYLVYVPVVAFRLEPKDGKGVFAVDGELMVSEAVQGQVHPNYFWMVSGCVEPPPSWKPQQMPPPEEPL
smiles,measurement,setting,value
COc1cccc(-n2nc(C)c3c(N/N=C(\C)c4ccncc4)ncnc32)c1,inhibition,[1],2.22%
same,inhibition,[2],0.03%
same,inhibition,[3],0%
same,inhibition,[4],2.16%
same,inhibition,[5],6.88%
same,inhibition,[6],1.96%
same,inhibition,[7],-2.68%
same,inhibition,[8],1.3%
same,inhibition,[9],1.94%
same,inhibition,[10],-1.8%
same,inhibition,[11],1.16%
same,inhibition,[12],1.7%
same,inhibition,[13],-0.2%
same,inhibition,[14],1.96%
same,inhibition,[15],-1.21%
same,inhibition,[16],1.56%
same,inhibition,[17],1.26%
same,inhibition,[18],0.76%
same,inhibition,[19],2.39%
same,inhibition,[20],4.23%
